Results from PubChem BioAssay AID1626 (SRMLSC, 2009).
In all, about 220,000 compounds went through this assay and about 2,000 (0.91%) were called active. Another 2% or so got no clear call; they are omitted. Only a sample is shown. Results with a measured potency or affinity are listed apart. Unmarked numbers belong to inactive results. Rule as the data show it: inconclusive = inhibition above about 80% without an active follow-up result; inactive = below that; test concentration not stated here.

test: M. tuberculosis H37Rv growth inhibitors, H37Rv strain (AID 1626); conditions: stronger effect = higher value, concentration not given here;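 also: bacteria incubated seven days before Alamar blue readout; 0% = bacteria only wells and 100% = bacteria with antibiotic wells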

Point of comparison: COc1ccc(S(=O)(=O)N2CCCC(C(=O)NCc3ccncc3)C2)cc1 (centres undefined), inhibition -3.7%. Against it:
- CN(C)/C=C/C(=O)c1ccc(N2CCN(c3ncc(C(F)(F)F)cc3Cl)CC2)cc1 — lower, -11.4%
- CCOC1(OCC)C(c2ccc(N)cc2)C(C#N)(C#N)C1(OCC)OCC (centres undefined) — lower, -7.48%
- CC(C)(C)S(=O)(=O)c1cnc(-c2ccccn2)nc1N — lower, -8.12%
- COc1ccc(-c2nnc(SCC#CCO)o2)cc1OC — lower, -8.82%
- O=C(CSc1nnc(-c2ccncc2)o1)c1cccc([N+](=O)[O-])c1 — lower, -6.49%
- O=C(CSc1nnc(-c2cccs2)o1)c1cccs1 — higher, 11.9%
- OCC#CCSc1nnc(-c2ccncc2)o1 — higher, -1.67%
- O=C(OCC#CCSc1nnc(-c2cccc3ccccc23)o1)c1cccs1 — higher, 60.9%
- COc1ccc(-c2nnc(SCC(=O)c3cccs3)o2)cc1 — higher, 12.7%
- O=C(NCCSc1ccccc1)c1ccccc1 — lower, -18.6%
- O=C(c1ccco1)[C@@H]1[C@@H]2C(=O)N(c3ccccc3)C(=O)[C@@H]2C2c3ccccc3C=CN21 (some centres undefined) — lower, -13.4%
- COc1ccc(C)cc1S(=O)(=O)N(CC(=O)Nc1cccc([N+](=O)[O-])c1)c1ccccc1 — higher, 0.46%
- Cc1cc(N2CCN(c3cccc(C)c3C)CC2)nc(-c2ccccc2)n1 — higher, 6.21%
- CC(C)(C)C(=O)Nc1nnc(Cc2ccccc2)s1 — higher, 10.8%
- CCOC(=O)CSc1nc2ccccc2c(=O)n1CC(C)C — higher, 7.35%
- CCOC(=O)C1(CCOc2ccccc2)CCN(Cc2cccc(-n3cccn3)c2)CC1 — higher, -2.65%
- CCOC(=O)C1(CCOc2ccccc2)CCN(Cc2ccc(-n3cccn3)cc2)CC1 — higher, 4.73%
- CCc1cc2c(SCC(=O)N(CC)c3c(N)n(Cc4ccccc4)c(=O)[nH]c3=O)ncnc2s1 — higher, 5.81%
- Clc1ccc(-c2csc(N/N=C/c3ccc4c(c3)OCO4)n2)cc1 — higher, 48.7%
- CCNC(=O)Nc1nc2ccccc2s1 — higher, 4.21%
- Cc1cccc(Cl)c1OCCCCn1ccnc1 — higher, 3.12%
- Cc1ccc(OCCCCn2ccnc2)c(Cl)c1 — higher, 56.8%
- Cc1cc(OCCCCn2ccnc2)cc(C)c1Cl — higher, 51.5%
- Cc1cc(OCCCn2ccnc2)cc(C)c1Cl — higher, 16.8%
- O=C(CCN1C(=O)c2ccccc2C1=O)Nc1ccc(S(=O)(=O)N2CCOCC2)cc1 — lower, -4.04%
- Cc1cc(C)cc(OCC(O)CN2C(=O)NC(C)(C)C2=O)c1 (centres undefined) — lower, -17.8%
- FC(F)(F)c1cccc(NC(=S)N2CCN(c3ccccc3)CC2)c1 — higher, -3.11%
- CC(NC(=O)Cn1cc(C(=O)C2CC2)c2ccccc21)c1ccccc1 (centres undefined) — higher, 6.54%
- COC(=O)c1cc(C(=O)c2cc(Cl)ccc2O)coc1=N — higher, 3.92%
- CC(C)OC(=O)c1cc(C(=O)c2cc(Br)ccc2O)coc1=N — higher, -3.62%
- Nc1nnc(SCC(=O)c2ccc([N+](=O)[O-])cc2)s1 — lower, -6.55%
- COc1ccc(S(=O)(=O)N(C)c2ccc(C(N)=O)cc2)cc1 — higher, 3%
- O=C(NCc1ccc2c(c1)OCO2)C1CC(=O)N(C2CCCCCCC2)C1 (centres undefined) — higher, 5.14%
- Cc1ccc(-c2nnc(-n3ncc(C#N)c3N)c3ccccc23)cc1C — lower, -8.25%
- COc1ccc2cc(C(=O)C3CCCN(C(=O)/C=C/c4ccccn4)C3)ccc2c1 (centres undefined) — higher, 1.13%
- COc1ccc(-c2oc3ncn(CCN4CCOCC4)c(=N)c3c2-c2ccc(OC)cc2)cc1 — higher, -3.67%
- N=c1c2c(-c3ccccc3)c(-c3ccccc3)n(Cc3ccco3)c2ncn1CCCO — higher, 15.2%
- N=c1c2c(-c3ccccc3)c(-c3ccccc3)n(Cc3ccco3)c2ncn1CCO — higher, 20%
- COc1ccc(C2c3c(ncn(Cc4ccco4)c3=N)Oc3ccc4ccccc4c32)cc1 (centres undefined) — higher, 38.6%
- CS(=O)(=O)N(CC(=O)Nc1ccccc1C(=O)N1CCCC1)c1cccc([N+](=O)[O-])c1 — higher, 3.06%
- Cc1csc(Nc2cccc3ccccc23)n1 — higher, 6.85%
- Cc1ccc(C(=O)Nc2ccccc2-c2ccccc2)cc1[N+](=O)[O-] — higher, 14.5%
- COC(=O)CSc1snnc1-c1ccc(F)cc1 — higher, -0.55%
- Cc1nn(Cc2c(Cl)cccc2Cl)c(Cl)c1/C=N/NC(=O)c1cccnc1 — higher, -3.52%
- CCc1ccc(NC(=O)C(NS(=O)(=O)c2cccc3nsnc23)c2ccccc2)cc1 (centres undefined) — lower, -4.05%
- Cc1ccc(NC(=O)c2ccccc2)cc1OC(=O)c1ccccc1 — higher, 6.17%
- Cc1cccc(C(=O)Nc2cccc(OC(=O)c3cccc(C)c3)c2)c1 — higher, 11.6%
- OCCN1CCN(CC(O)COc2ccc(Cl)cc2)CC1 (centres undefined) — higher, 1.07%
- OCCN1CCN(CC(O)COc2ccc(-c3ccccc3)cc2)CC1 (centres undefined) — higher, 5.51%
- Cc1ccc(CS(=O)(=O)CCC(=O)NCCC2=CCCCC2)cc1 — higher, 7.74%
- CCCCc1n[nH]c(=S)n1Cc1ccccc1 — higher, -1.46%
- COc1cccc2[nH]c3c(N4CCC5(CC4)OCCO5)ncnc3c12 — higher, 1.2%
- CC1(C)C=Cc2c(ccc3c2OC[C@@H](c2ccc(O)cc2O)C3)O1 — higher, 1.16%
- CC(C)=CCc1cc([C@@H]2COc3c(ccc4c3C=CC(C)(C)O4)C2)c(O)cc1O — higher, 8.4%
- COc1ccc2nc(NC(=O)c3cc(S(=O)(=O)N4CCOCC4)ccc3C)sc2c1 — higher, 14.6%
- O=C(c1cn(-c2ccccc2)nc1-c1ccccc1)N1CCOCC1 — lower, -8.16%
- COc1ccccc1/C=N/NC(=S)NCc1ccco1 — higher, -0.41%
- CCOC(=O)C1CCCc2c1[nH]c1c(C(=O)O)cccc21 (centres undefined) — lower, -6.94%
- CCOC(=O)c1ccc2[nH]c3c(c2c1)CCCC3C(=O)OCC (centres undefined) — lower, -4.38%
- CCOc1ccc(S(=O)(=O)N/N=C2/CC(c3ccccc3)Oc3ccccc32)cc1 (centres undefined) — lower, -11.9%
- COC(=O)C1C(c2ccccc2)C=CC(c2ccccc2)C1C(=O)O (centres undefined) — higher, 1.24%
- O=C1C(Nc2ccccc2)=C(N2CCCCC2)C(=O)c2ccccc21 — higher, -1.08%
- O=C1C=C(Nc2ccccc2C(=O)O)c2ccccc2C1=O — higher, 1.72%
- O=C1C=C(Nc2ccc(O)cc2)C(=O)c2ccccc21 — higher, 5.07%
- CCCCNC1=CC(=O)C(=O)c2ccccc21 — higher, 1.34%
- COC1=C(Nc2ccc(C)cc2)C(=O)c2ccccc2C1=O — higher, 12.8%
- O=C1C(Cl)=C(Nc2ccccc2)C(=O)c2ccccc21 — higher, -1.42%
- Cc1ccc(NC2=C(Cl)C(=O)c3ccccc3C2=O)cc1 — higher, -1.97%
- O=C1C(Nc2ccccc2)=C(NS(=O)(=O)c2ccccc2)C(=O)c2ccccc21 — higher, 8.84%
- O=C(c1cc(-c2ccc(Cl)cc2)n(-c2ccc(Cl)c(Cl)c2)n1)N1CCOCC1 — higher, -1.31%
- Cc1ccc(OCC(=O)Nc2cccc3nsnc23)c(C)c1 — higher, 7.75%
- COCOc1ccc(C=O)cc1OCOC — lower, -3.9%
- COc1cc(Cl)c(C)cc1NC(=O)c1ccc(S(C)(=O)=O)cc1 — higher, 3.38%
- CCOc1cc(C=O)ccc1OS(=O)(=O)c1ccc(NC(C)=O)cc1 — higher, 5.36%
- COc1ccc(CN2C(=O)c3oc4ccccc4c(=O)c3C2c2ccc(O)c(OC)c2)cc1 (centres undefined) — lower, -7.03%
- Cc1onc(-c2cccc(Cl)c2Cl)c1C(=O)O/N=C(\N)c1ccc([N+](=O)[O-])o1 — higher, 67%
- O=c1nc(NCc2ccco2)sc2ncccc12 — lower, -7.68%
- O=C1c2ccc(Oc3ccc4c(c3)C(=O)N(CCCCO)C4=O)cc2C(=O)N1CCCCO — lower, -9.34%
- Cc1ccc2c(c1)C(=O)N(CCCCO)C2=O — higher, -0.27%
- COCCNC(=O)c1ccc2c3n(nc2c1)-c1ccc(Cl)cc1CO3 — lower, -12.9%
- CCOC(=O)c1sc(NC(=O)CCN2CCC(C)CC2)c(C(=O)OCC)c1C — higher, 5.65%
- O=C(COc1ncnc2ccccc12)c1ccc2c(c1)OCCO2 — lower, -5.58%
- O=C(O)C1CC=CCC1C(=O)Nc1ccccc1 (centres undefined) — higher, -3.59%
- O=C(O)[C@H]1CCCC[C@H]1C(=O)Nc1ccc(Nc2ccccc2)cc1 — higher, 3.28%
- CCCc1cc(=O)n2[nH]c(NCc3ccc(OC)c(OC)c3)nc2n1 — higher, 3.17%
- Cc1ccc(C)c(NC(=O)C(Sc2ncnc3ccccc23)c2ccccc2)c1 (centres undefined) — higher, -1.19%
- CC(NC(N)=O)C(=O)Nc1ccc(Cl)c(S(=O)(=O)Nc2ccc(Cl)cc2)c1 (centres undefined) — higher, 0.16%
- COc1ccc(NC(=O)c2cccc(OC(F)F)c2)cc1Cl — higher, 0.2%
- CCOc1ccc(NS(=O)(=O)c2cc(NC(=O)c3ccc(C)cc3)ccc2Cl)cc1 — higher, 11.8%
- O=C(Nc1ccc(OC(F)F)c(Cl)c1)c1cccc(OC(F)F)c1 — higher, 10.2%
- CCOC(=O)c1cc(NC(=O)NCc2ccco2)c(C)nc1C — lower, -7.42%
- O=c1cc(N2CCCCC2)c2ccccc2o1 — higher, -1.79%
- CCOc1cc(CN2CCN(c3cccc(C(F)(F)F)c3)CC2)ccc1O — lower, -11.9%
- CCC/C=N/NC(=O)c1cccc(Br)c1 — higher, 7.16%
- O=C(CSc1nc(-c2ccccc2Cl)ns1)Nc1ccc2c(c1)OCO2 — higher, 98.8%
- COc1ccc(-c2nsc(SCC(=O)NCc3ccc4c(c3)OCO4)n2)cc1 — higher, 6.74%
- Cc1ccc(-c2nsc(SCC(=O)NCc3ccc4c(c3)OCO4)n2)cc1 — higher, 13.2%
- Cc1ccccc1-c1nsc(SCC(=O)Nc2ccc3c(c2)OCO3)n1 — higher, 16.3%
